This is a sample that favours compounds with a hit; in the whole collection about 3.2% have one here.
TROY NFkB inh = TROY signaling inhibition. inhibition, % at 10 µM. Q293 LMP1-TROYcd NF-kB luciferase reporter, 4 h. 360,000 tested, 0.98% active. AID 1347056;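 active means compounds whose plate-normalised and pattern-corrected inhibition of the luciferase reporter signal at the single screening dose is 50% or more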
LGR2 antag = Drosophila LGR2 receptor signaling inhibition; HEK293 LGR2, CRE-luciferase, bursicon-stimulated, 4 h; inhibition, % at 9.99 µM; 380,000 tested, 0.35% active;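 active means drop in luminescence signal, shown as inhibition above about 50% in the replicate tests, limit read from the data, passing the limit was not always enough; inconclusive means probably only some replicates passing the limit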;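 further: agonist challenge used bursicon conditioned medium at about half maximal strength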
PAX8 inh HTS = lowers PAX8-driven luciferase in RMG-I cells; inhibition, % at 12.6 µM; RMG-I TPO-luciferase reporter, SteadyGlo, 24 h; 360,000 tested, 1.2% active;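 active means mean replicate inhibition at least 60% with every replicate also reaching 60%; inconclusive means only one of the two criteria is met; inactive means mean below 60% and not all replicates reaching 60%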;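 further: luciferase light reporting Pax8 driven TPO promoter activity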
EWS-Fli block = inhibitors of EWS/Fli oncoprotein transcriptional activity. A673 NR0B1-luciferase reporter, viability-normalised. inhibition, % at 12.6 µM. 350,000 tested, 0.67% active. AID 651661;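 active means mean inhibition of at least 50% after viability correction, with every replicate also passing that limit; inconclusive means mean reaches 50% but only one of two replicates passes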;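 further: firefly luciferase signal divided by Alamar Blue viability fluorescence both relative to DMSO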
EBV LMP1 NFkB = inhibitors of Epstein-Barr LMP1-induced NF-kappaB reporter | LMP1-induced NF-kappaB luciferase reporter cells, luminescence | inhibition, % at 12.5 µM | 350,000 tested, 0.69% active | AID 504558; in the data active means inhibition above about 41%; inconclusive means no clear call, values can overlap the other calls
TWEAK-Fn14 inh = inhibitors of TWEAK-Fn14 interaction signaling. TWEAK-stimulated Fn14 reporter cells, luciferase luminescence, 8 h. inhibition, % at 10 µM. 360,000 tested, 2% active; in the data active means inhibition above about 50%
A number is an active result.

Results for COc1ccc(-c2onc3ccc(Br)cc23)cc1 ?
TROY NFkB inh: inactive; LGR2 antag: inactive; PAX8 inh HTS: inactive; EBV LMP1 NFkB: inactive; TWEAK-Fn14 inh: inactive

What do the screens show for `CCN(CC)c1ccc2cc(S(=O)(=O)c3ccc(Cl)cc3)c(=O)oc2c1`?
TROY NFkB inh: inactive; LGR2 antag: inactive; PAX8 inh HTS: inactive; EWS-Fli block: inactive; EBV LMP1 NFkB: inactive; TWEAK-Fn14 inh: inactive

Results for CO[C@@H]1CN(C)C(=O)c2ccc(NC(=O)c3cnccn3)cc2OC[C@H](C)N(C(=O)C2CC2)C[C@@H]1C ?
LGR2 antag: inactive; PAX8 inh HTS: inactive; EWS-Fli block: inactive

How did CC(=NCCN1CCN(C(C)=C2C(=O)c3ccccc3C2=O)CC1)C1=C(O)CC(C)(C)CC1=O do in these assays?
TROY NFkB inh: inactive; LGR2 antag: inactive; PAX8 inh HTS: 101; EWS-Fli block: inactive; EBV LMP1 NFkB: inactive; TWEAK-Fn14 inh: inactive

How did CCCNC(=O)[C@@H]1[C@@H](CO)[C@@H]2Cn3c(cccc3=O)[C@@H]2N1CC1CCCC1 do in these assays?
LGR2 antag: inactive; EWS-Fli block: inactive

Results for COc1ccc(NC(=O)N(C)C[C@H]2Oc3ccc(NC(=O)CCCCCC(=O)Nc4ccccc4N)cc3CC(=O)N([C@@H](C)CO)C[C@H]2C)cc1 ?
LGR2 antag: inactive; PAX8 inh HTS: inactive; EWS-Fli block: inactive

What do the screens show for `O=C(C[C@H]1CC[C@H](NC(=O)c2ccccn2)[C@H](CO)O1)NCc1cccc(F)c1`?
LGR2 antag: inactive; PAX8 inh HTS: inactive; EWS-Fli block: inactive

How did Cc1ccc(Cl)cc1N1CCN(C(=O)c2noc(C(C)C)c2[N+](=O)[O-])CC1 do in these assays?
TROY NFkB inh: inactive; LGR2 antag: inactive; PAX8 inh HTS: 119; EWS-Fli block: 56; EBV LMP1 NFkB: inactive; TWEAK-Fn14 inh: inactive

What do the screens show for `O=C(Nc1ccc2c(c1)OCCO2)c1[nH]c(C(F)(F)F)nc1-c1ccccc1`?
TROY NFkB inh: 81.3; LGR2 antag: inactive; PAX8 inh HTS: inactive; EWS-Fli block: inactive; TWEAK-Fn14 inh: 90.1

What do the screens show for `COc1ccc(/C=C/C(=O)c2cc(F)ccc2OC(=O)c2ccccc2C)cc1OC`?
TROY NFkB inh: inactive; LGR2 antag: inactive; PAX8 inh HTS: 91.2; EWS-Fli block: inconclusive; EBV LMP1 NFkB: inactive; TWEAK-Fn14 inh: 52.9

What do the screens show for `C[C@H](CO)N1C[C@H](C)[C@H](CN(C)C(=O)c2ccc(F)cc2)Oc2cc(-c3cccc(C#N)c3)ccc2S1(=O)=O`?
LGR2 antag: inactive; EWS-Fli block: inactive

How did C[C@H](NC(=O)c1nc[nH]c1C(=O)NCc1ccc(CNC(=O)OC(C)(C)C)cc1)C(=O)OCc1ccccc1 do in these assays?
TROY NFkB inh: 57; LGR2 antag: inactive; PAX8 inh HTS: inactive; EWS-Fli block: inactive; EBV LMP1 NFkB: inactive; TWEAK-Fn14 inh: inactive

What do the screens show for `CC(C)n1nc(C(=O)Oc2ccc(Cl)cc2)c2ccccc2c1=O`?
TROY NFkB inh: inactive; LGR2 antag: inactive; PAX8 inh HTS: inactive; EBV LMP1 NFkB: inactive; TWEAK-Fn14 inh: 51

Results for CC(Oc1ccc(Cl)cc1Cl)C(=O)Nc1ccncc1 (stereo not given) ?
TROY NFkB inh: inactive; EBV LMP1 NFkB: inactive; TWEAK-Fn14 inh: inactive

What do the screens show for `CCCCn1c(=O)[nH]c(=O)c2c1nc(CN1C(=O)c3ccccc3S1(=O)=O)n2CCC`?
TROY NFkB inh: inactive; EBV LMP1 NFkB: inactive; TWEAK-Fn14 inh: inactive

What do the screens show for `N#C/C(=C\c1ccc(C#N)cc1)C(=O)c1ccccc1`?
TROY NFkB inh: inactive; LGR2 antag: inactive; PAX8 inh HTS: inactive; EWS-Fli block: inactive; EBV LMP1 NFkB: inactive; TWEAK-Fn14 inh: inactive

How did CC(=O)c1cccc(NC(=S)Nc2cccc3ccccc23)c1 do in these assays?
TROY NFkB inh: 57; LGR2 antag: inactive; PAX8 inh HTS: inactive; EWS-Fli block: inactive; EBV LMP1 NFkB: inactive; TWEAK-Fn14 inh: inactive

Results for Cc1sc2ncnc(N3CCC(C(=O)NNC(=O)COc4ccc(Br)cc4)CC3)c2c1C ?
TROY NFkB inh: 74; LGR2 antag: inactive; PAX8 inh HTS: inactive; EWS-Fli block: inactive; EBV LMP1 NFkB: inactive; TWEAK-Fn14 inh: 88

Assay outcomes: PubChem, several laboratories
